Out of some 69,000 compounds screened, about 8,600 (12%) showed an effect of 50% or more. Many of the other results were omitted from the sample, so strong results are more common in it than they were.

This test concerns Plasmodium berghei. The test is described as follows: Screen against P. berghei liver stage (PbLuc), transformed with Luciferase, at 10uM. Format: functional, HepG2. Particulars: tested at 10 uM.
Consider `CCCc1nnc(NC(=O)NC(C)Cn2cccn2)s1` (stereo not drawn), for which the INHIBITION is -45.6%. With `O=C(CSc1ccc2c(c1)OCCO2)NS(=O)(=O)c1ccccc1F`, the INHIBITION came out at 68.2%. The same measure for `Cc1csc([C@@H]2C[C@@H]3CCN(Cc4cnn(C)c4)C[C@H]3O2)n1`: -3.19%; for `COCCCNC(=O)CN(C)C(=O)c1cc2cc(C)ccc2nc1C`: 5.885%.

For the molecule `COc1ccc2nc(CNC(=O)c3cc(C(C)C)no3)[nH]c2c1`, the INHIBITION worked out at 73.4%.

Turning to `CC(C)N1CCCN(c2nc(-c3cccnc3)nc3c2cnn3C)CC1`, the INHIBITION is 86.6%. The same measure for `Cc1[nH]ncc1C(=O)N(CC(C)C)CC(O)c1ccc(F)cc1` (stereo not drawn): -12.1%. Turning to `Cc1cnn(CCNc2nc(C)cc(N(C)C)n2)c1`, the INHIBITION came out at 21.5%. As to `Cc1ncnc2c1CCN(C(=O)c1ccncc1F)CC2`, the INHIBITION is 68.4%.

Take `CN(C)S(=O)(=O)Nc1ccc(Oc2ccc3c(c2)OCO3)cc1`: the INHIBITION is on record as 41.2%. Then `O=C(C1CCCC1)N1C[C@@H]2CCN(c3cnccn3)C[C@@H]2C1`, with 16.1%.

`O=C(CCO)N[C@H]1CN(CC2CCC2)C[C@@H]1c1ccccc1`: the INHIBITION amounted to -13.1%. For the molecule `O=C(Cc1ccccc1)N1CCOC(c2nc(-c3ncccn3)no2)C1` (stereo not drawn), the INHIBITION is recorded as -20.2%. `O=C(c1cccnc1)N1CCCC(Cc2nccs2)C1` (stereo not drawn): the INHIBITION is -9.27%. Take `COc1cccc(C(=O)N2CCC(Nc3ccc(C)nn3)CC2)c1`: the INHIBITION was 21.5%.

As for `Cn1ccnc1C(=O)N1CCOC(Cc2ccccc2Cl)C1` (stereo not drawn), the INHIBITION was found to be 41.2%. The same measure for `CNC(=O)c1ccc(OC2CCN(S(C)(=O)=O)CC2)c(Cl)c1`: -22.1%. The same measure for `Cc1cc(N2CCN(Cc3ccc(-c4cc[nH]n4)o3)CC2)cc(C)n1`: 52.4%; for `COCC1CC2(CCN(Cc3cccc(C#N)c3)CC2)CN1C(C)C` (stereo not drawn): -11.2%. Then `O=C(CCN1CCCC(CC2CC2)(C(=O)O)C1)NC1CCCC1` (stereo not drawn), with 60.7%. For `COCCCN1CC2(CCN(Cc3ncc[nH]3)CC2)CC1=O`, the INHIBITION is recorded as 28.7%. As for `COc1cccc(OCC2CCCN(c3cc(C(N)=O)ccn3)C2)c1` (stereo not drawn), the INHIBITION is given as 40.7%. Then `Cn1ncc2c(N3CCCN4CCC[C@H]4C3)nc(C(C)(C)C)nc21`, with 31.6%; and `CC(NC(=O)CSCC#N)c1ccc(Cl)cc1` (stereo not drawn), with 34.7%. Then `COCC(=O)N1CCCC1c1nc(O)cc(C(C)C)n1` (stereo not drawn), with 0.301%. Then `COc1cc(N(C)Cc2cccc(-n3cccn3)c2)nc(N)n1`, with 80%. As to `CCc1cnc(N2CCC3(CCN(Cc4cccc(C)c4)C3=O)C2)nc1` (stereo not drawn), the INHIBITION stood at 60.5%.

Consider `CCn1cc(-c2cncn2CCc2ccc3c(c2)OCCO3)cn1`, for which the INHIBITION is on record as 16.5%. The same measure for `O=C(N1CCOCC1)[C@@]12CCO[C@@H]1CCN(C1CCC1)C2`: 16.8%; for `O=C(c1cocn1)N1CCC[C@]2(C[C@@H](OCC3CC3)CO2)C1`: -2.72%.

As to `CCCNC(=O)CCC(=O)N1CCC(c2noc3cc(F)ccc23)CC1`, the INHIBITION is reported as 21.8%. With `Cc1nc(CCNc2nc(N(C)C)nc3c2CCCC3)cc(=O)[nH]1`, the INHIBITION is reported as 24.7%. With `CC(C(=O)N(C)Cc1noc(C2CCC2)n1)N1CCc2ccccc2C1` (stereo not drawn), the INHIBITION is 25.8%. Then `CC(C)COc1cncc(N2CCCN(c3ncccn3)CC2)n1`, with 50.4%. The same measure for `O=C1CC2(CCCCN2C(=O)c2ccsc2)CN1CC1CC1` (stereo not drawn): 37.4%. The same measure for `O=C(NCCNc1ccc(C(F)(F)F)cn1)c1ccc(F)cc1Cl`: 3.73%; for `COc1cccc(OCCc2nc3c(cc2C(N)=O)CCC3)c1`: 54.8%.

For `CCc1c(C)nc2cc(C3CCN(Cc4ccccc4F)C3)nn2c1O` (stereo not drawn), the INHIBITION came out at 85.9%. The same measure for `O=C(CCOCc1ccccc1)NS(=O)(=O)N1CCOc2ccccc21`: -13.6%. The same measure for `Cc1cccc(-c2nnn3c2COC(CNS(=O)(=O)C2CC2)C3)c1` (stereo not drawn): 44.8%. The same measure for `COc1nc(C)c(C(=O)N2CCC(C(O)Cc3ccccc3)CC2)s1` (stereo not drawn): 18.5%. As for `Cc1ccc(OCc2occc2C(=O)N2CC[C@H](CO)[C@@H](O)C2)cc1`, the INHIBITION is listed as 26.6%. Take `CC(C)CCC(=O)N1CCN(C(C)c2nnc(CC(C)C)o2)CC1` (stereo not drawn): the INHIBITION is reported as 13.8%. `CCS(=O)(=O)CC(=O)NC(C)c1ccc(F)cc1F` (stereo not drawn): the INHIBITION was found to be 47.5%. `CN(c1ncccc1CNC(=O)c1cscn1)C1CCCCC1`: the INHIBITION stood at 26%. The same measure for `CCN(CC)C(=O)c1ccn(COc2c(Cl)cccc2Cl)n1`: 20.9%; for `CNC(=O)N1CCC2(CC1)CNc1ccc(F)cc12`: 10.5%; for `CCCc1nc(N(C)Cc2cnc(NC)nc2)c2cnn(C)c2n1`: 58.7%. For `Cc1cccc(CS(=O)(=O)CC(O)Cn2cccn2)c1` (stereo not drawn), the INHIBITION is 15.5%. As to `CNC(=O)CCN1CCC(c2nnc(Cn3cccn3)n2C2CC2)CC1`, the INHIBITION is reported as -0.71%. The same measure for `CCc1ncc2c(n1)CN(C(=O)CNC(=O)c1ccccc1)C2`: 30.3%; for `COc1cc(NC(=O)N(C)CCC2CC2)ncn1`: 4.82%; for `O=S(=O)(C1CC1)N1CCOCC2(CCN(c3ccccn3)C2)C1` (stereo not drawn): -26.1%. For the molecule `O=C(c1coc(COc2cccc3cnccc23)n1)N1CCSCC1`, the INHIBITION stood at 74.9%. Then `CCN1CC(O)CN(C(=O)c2ccc(SC)cc2)CC1=O` (stereo not drawn), with 47.2%; and `O=C(Nc1cccnc1-n1cc(Cl)cn1)C1CCCCC1`, with 52.6%; and `COc1ccccc1NCc1cscn1`, with 27.5%.

With `Cc1nnc(N2CCCC2)c(C(N)=O)c1C`, the INHIBITION is on record as 6.24%. Then `Cn1cnc(S(=O)(=O)N2CCCC2c2cnccn2)c1` (stereo not drawn), with 22%; and `O=C([C@@H]1CCO[C@@H]2CCN(Cc3ccsc3)C[C@@H]21)N1CCCC1`, with 38.1%; and `c1ccc(N2CCC(NCCc3ccc(-n4cccn4)cc3)CC2)nc1`, with -15.3%. Then `CC(C)c1nccc(C2(c3ccccc3Cl)CCNCC2)n1`, with 20.2%; and `c1ccc(COCCN2CCc3[nH]cnc3C2c2ccco2)cc1` (stereo not drawn), with 63.3%.

Consider `Cn1ncc2c(N3CC[C@H](O)C3)nc(-c3ccncc3)nc21`, for which the INHIBITION came to 19.8%. Then `CC1(C)CC(n2cc3nc(N4CCCC4)[nH]cc-3c2=O)CC(C)(C)N1`, with 64.8%; and `CN(C)c1cc(N2CCN(c3ccccn3)CC2)ncn1`, with 41.1%; and `Cc1nc(CN2CCCC(N(C)CCc3cccs3)C2)no1` (stereo not drawn), with 3.47%. Then `CCn1ccnc1CN1CCN(C(C)C(=O)NCC(F)(F)F)CC1` (stereo not drawn), with 19.7%. Take `CNS(=O)(=O)CCCN1CCCCCC1c1ccc(C)o1` (stereo not drawn): the INHIBITION is given as 23.3%.

For `CC(c1nc(C2CC2)no1)N1CCN(Cc2noc(C3CC3)n2)CC1` (stereo not drawn), the INHIBITION came to 51.1%.

Regarding `c1ccc(-n2ccc(CN3CCOC(Cn4cncn4)C3)n2)cc1` (stereo not drawn), the INHIBITION was determined as 7.08%. For the molecule `COC(=O)c1cccc(C(=O)NCc2ccc3c(c2)CCCN3C)c1`, the INHIBITION is on record as 34.7%.

With `COCC(O)CN1CC(C)(C)CN(C(=O)CCc2ccccc2)CC1=O` (stereo not drawn), the INHIBITION amounted to -39.8%.

The record behind these values is ChEMBL document CHEMBL4513216, “Probing the Open Global Health Chemical Diversity Library for Multistage-Active Starting Points for Next-Generation Antimalarials” (ACS Infect Dis, 2020).
